{
  "source": "paper PMC7862700",
  "about": "“An all-to-all approach to the identification of sequence-specific readers for epigenetic DNA modifications on cytosine”",
  "assay_in_all_cases": "DAPPL (digital affinity profiling via proximity ligation, sequencing); 10 mM Tris-HCl pH 7.5, 50 mM NaCl, 1 mM DTT, 4% glycerol, room temperature, 30 min; GST-TFs on glutathione beads, 16-mer random dsDNA library, 0.1% formaldehyde crosslink after washing; high values mean tight binding",
  "details_in_all_cases": "protein: recombinant; tags: N-terminal GST; dsDNA, one strand shown",
  "key": {"ETV1": {"target": "ETV1 (Homo sapiens, UniProt P50549 1-477)", "sequence (P50549 whole entry, the tested form may be a part)": "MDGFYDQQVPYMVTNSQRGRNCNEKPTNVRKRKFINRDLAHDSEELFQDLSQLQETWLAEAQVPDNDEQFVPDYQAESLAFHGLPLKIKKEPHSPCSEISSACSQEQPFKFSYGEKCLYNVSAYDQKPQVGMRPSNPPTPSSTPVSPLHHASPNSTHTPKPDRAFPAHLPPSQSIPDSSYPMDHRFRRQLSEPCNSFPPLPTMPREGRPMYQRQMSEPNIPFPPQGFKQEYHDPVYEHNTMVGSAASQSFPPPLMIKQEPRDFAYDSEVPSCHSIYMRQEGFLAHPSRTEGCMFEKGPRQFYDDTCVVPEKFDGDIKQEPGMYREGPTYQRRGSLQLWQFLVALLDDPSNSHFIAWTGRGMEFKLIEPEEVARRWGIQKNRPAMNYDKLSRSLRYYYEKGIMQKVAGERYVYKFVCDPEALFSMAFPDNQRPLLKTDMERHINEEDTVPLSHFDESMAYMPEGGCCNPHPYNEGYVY", "method_in_brief": "(§1)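 Yeast served to express human transcription factors as GST fusions, which were then captured on glutathione beads and labelled with DNA barcodes. Pooled with a tag-only sample, they were incubated with 200 nmole of a 16-mer random double-stranded DNA library for 30 min at room temperature in Tris/NaCl/DTT/glycerol buffer, washed, crosslinked with 0.1% formaldehyde, ligated by proximity, amplified by PCR and sequenced. Dividing each hexamer's read frequency for a factor by its frequency for the tag-only sample gives the binding signal.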"}, "ERF": {"target": "T1, ERF (Homo sapiens, UniProt P50548 1-548)", "T1 sequence": "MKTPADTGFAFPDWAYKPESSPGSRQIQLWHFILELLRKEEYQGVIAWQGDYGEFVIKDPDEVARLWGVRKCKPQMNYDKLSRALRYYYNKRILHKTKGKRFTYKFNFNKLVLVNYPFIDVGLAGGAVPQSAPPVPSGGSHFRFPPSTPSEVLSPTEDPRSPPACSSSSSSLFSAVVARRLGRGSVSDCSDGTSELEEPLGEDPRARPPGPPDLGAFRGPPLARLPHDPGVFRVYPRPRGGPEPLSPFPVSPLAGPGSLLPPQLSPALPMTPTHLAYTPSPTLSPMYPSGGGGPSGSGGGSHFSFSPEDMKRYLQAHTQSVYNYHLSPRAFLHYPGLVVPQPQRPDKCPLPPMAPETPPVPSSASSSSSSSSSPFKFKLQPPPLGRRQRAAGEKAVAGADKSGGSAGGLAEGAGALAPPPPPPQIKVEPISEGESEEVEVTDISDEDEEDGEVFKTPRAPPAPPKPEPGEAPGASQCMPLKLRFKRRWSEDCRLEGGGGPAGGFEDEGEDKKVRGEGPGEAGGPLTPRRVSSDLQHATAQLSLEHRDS", "method_in_brief": "as §1"}, "ETV3L": {"target": "T2, ETV3L (Homo sapiens, UniProt Q6ZN32 1-361)", "T2 sequence": "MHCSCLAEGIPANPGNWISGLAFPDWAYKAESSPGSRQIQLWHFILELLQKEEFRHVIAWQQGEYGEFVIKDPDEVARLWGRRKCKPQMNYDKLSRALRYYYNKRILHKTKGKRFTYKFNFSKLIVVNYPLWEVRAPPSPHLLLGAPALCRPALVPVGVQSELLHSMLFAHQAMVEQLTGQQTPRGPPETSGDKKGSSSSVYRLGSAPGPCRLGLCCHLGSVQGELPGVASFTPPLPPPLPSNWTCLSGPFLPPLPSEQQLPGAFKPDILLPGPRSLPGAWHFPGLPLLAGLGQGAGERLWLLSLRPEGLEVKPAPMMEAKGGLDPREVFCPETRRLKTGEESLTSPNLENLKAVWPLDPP", "method_in_brief": "as §1"}, "ETS2": {"target": "T3, ETS2 (Homo sapiens, UniProt P15036 1-469)", "T3 sequence": "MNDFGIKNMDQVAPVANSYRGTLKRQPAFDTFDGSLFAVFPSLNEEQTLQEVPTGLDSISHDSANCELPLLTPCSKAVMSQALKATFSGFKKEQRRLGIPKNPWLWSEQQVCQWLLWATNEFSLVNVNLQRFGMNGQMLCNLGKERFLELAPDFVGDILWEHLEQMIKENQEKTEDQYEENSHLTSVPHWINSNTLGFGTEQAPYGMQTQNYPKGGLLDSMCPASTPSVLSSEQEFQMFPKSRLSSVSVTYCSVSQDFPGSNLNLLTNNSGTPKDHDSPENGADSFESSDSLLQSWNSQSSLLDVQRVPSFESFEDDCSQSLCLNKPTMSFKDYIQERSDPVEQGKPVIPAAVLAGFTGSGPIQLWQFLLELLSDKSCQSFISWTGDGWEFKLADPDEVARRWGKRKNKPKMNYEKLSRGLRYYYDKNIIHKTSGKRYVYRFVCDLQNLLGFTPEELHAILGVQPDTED", "method_in_brief": "as §1"}, "SPDEF": {"target": "T4, SPDEF (Homo sapiens, UniProt O95238 1-335)", "T4 sequence": "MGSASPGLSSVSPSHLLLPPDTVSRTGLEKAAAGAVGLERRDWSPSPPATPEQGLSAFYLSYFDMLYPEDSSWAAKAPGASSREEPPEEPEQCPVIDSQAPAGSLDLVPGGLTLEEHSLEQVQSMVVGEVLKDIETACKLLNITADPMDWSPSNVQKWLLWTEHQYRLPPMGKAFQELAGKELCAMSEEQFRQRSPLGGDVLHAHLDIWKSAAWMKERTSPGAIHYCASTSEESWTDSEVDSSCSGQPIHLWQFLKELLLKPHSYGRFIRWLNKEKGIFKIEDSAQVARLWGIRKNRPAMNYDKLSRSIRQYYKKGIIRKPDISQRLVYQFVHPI", "method_in_brief": "as §1"}, "ETV7": {"target": "T5, ETV7 (Homo sapiens, UniProt Q9Y603 1-341)", "T5 sequence": "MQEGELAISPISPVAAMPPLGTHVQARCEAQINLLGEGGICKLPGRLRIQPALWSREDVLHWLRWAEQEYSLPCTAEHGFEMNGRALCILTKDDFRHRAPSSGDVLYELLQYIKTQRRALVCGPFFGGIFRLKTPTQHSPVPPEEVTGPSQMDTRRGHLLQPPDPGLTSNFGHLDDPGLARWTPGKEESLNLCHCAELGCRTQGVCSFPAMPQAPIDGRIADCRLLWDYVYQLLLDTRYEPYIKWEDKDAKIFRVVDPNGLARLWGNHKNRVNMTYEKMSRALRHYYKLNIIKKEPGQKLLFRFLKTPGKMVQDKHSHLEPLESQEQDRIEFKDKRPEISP", "method_in_brief": "as §1"}, "ELF5": {"target": "T6, ELF5 (Homo sapiens, UniProt Q9UKW6-2 1-255)", "T6 sequence": "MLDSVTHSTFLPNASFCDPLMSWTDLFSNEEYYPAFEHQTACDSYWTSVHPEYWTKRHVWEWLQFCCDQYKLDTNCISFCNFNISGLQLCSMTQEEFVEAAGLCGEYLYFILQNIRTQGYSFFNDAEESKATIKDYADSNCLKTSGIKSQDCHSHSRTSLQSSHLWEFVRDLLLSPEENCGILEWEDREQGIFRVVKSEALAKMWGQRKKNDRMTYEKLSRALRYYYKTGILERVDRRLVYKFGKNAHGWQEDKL", "method_in_brief": "as §1"}, "ETV3": {"target": "T7, ETV3 (Homo sapiens, UniProt P41162-2 1-143)", "T7 sequence": "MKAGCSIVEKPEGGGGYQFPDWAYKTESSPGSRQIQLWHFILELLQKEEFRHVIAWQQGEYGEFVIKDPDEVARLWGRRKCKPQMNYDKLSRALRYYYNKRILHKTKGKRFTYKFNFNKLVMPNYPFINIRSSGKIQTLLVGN", "method_in_brief": "as §1"}, "ETV6": {"target": "ETV6 (Homo sapiens, UniProt P41212 1-452)", "sequence (P41212 whole entry)": "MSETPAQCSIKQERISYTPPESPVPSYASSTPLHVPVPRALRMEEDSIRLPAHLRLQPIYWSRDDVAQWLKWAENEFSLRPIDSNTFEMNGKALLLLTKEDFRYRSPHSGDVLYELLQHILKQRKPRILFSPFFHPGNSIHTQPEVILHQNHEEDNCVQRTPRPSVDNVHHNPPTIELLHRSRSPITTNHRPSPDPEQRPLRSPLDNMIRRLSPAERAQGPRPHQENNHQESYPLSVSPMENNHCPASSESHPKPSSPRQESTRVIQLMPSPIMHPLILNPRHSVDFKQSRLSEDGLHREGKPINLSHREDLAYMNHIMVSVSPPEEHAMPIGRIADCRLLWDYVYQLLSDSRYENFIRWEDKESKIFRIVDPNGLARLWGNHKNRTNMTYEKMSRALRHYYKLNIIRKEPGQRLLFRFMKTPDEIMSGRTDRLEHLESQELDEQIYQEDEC", "method_in_brief": "as §1"}},
  "data": [
    {"sequence": "TCTCGC", "values": [
      {"measurement": "binding signal", "setting": "ETV1", "result": "1.75 fold enrichment (6-mer frequency, TF over GST control)"},
      {"measurement": "binding signal", "setting": "ERF", "result": "1.75 fold enrichment (6-mer frequency, TF over GST control)"},
      {"measurement": "binding signal", "setting": "ETV3L", "result": "1.81 fold enrichment (6-mer frequency, TF over GST control)"},
      {"measurement": "binding signal", "setting": "ETS2", "result": "1.91 fold enrichment (6-mer frequency, TF over GST control)"},
      {"measurement": "binding signal", "setting": "SPDEF", "result": "1.63 fold enrichment (6-mer frequency, TF over GST control)"},
      {"measurement": "binding signal", "setting": "ETV7", "result": "1.68 fold enrichment (6-mer frequency, TF over GST control)"},
      {"measurement": "binding signal", "setting": "ELF5", "result": "1.71 fold enrichment (6-mer frequency, TF over GST control)"},
      {"measurement": "binding signal", "setting": "ETV3", "result": "1.79 fold enrichment (6-mer frequency, TF over GST control)"},
      {"measurement": "binding signal", "setting": "ETV6", "result": "1.62 fold enrichment (6-mer frequency, TF over GST control)"}
    ]}
  ]
}
